Experiment [1] can be described thus: compounds binding Alexa647 anti-His antibody – biochemical, small-molecule microarray, 635 nm fluorescence, artefact control for SMM control protein annotation, primary screen (AID 1128).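 Also: score merges feature fluorescence with signal-to-noise for each printed compound spot.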 Particulars: higher = more signal.
The subject of experiment [2] is Human papillomavirus type 1a E7 protein (residues 1-88). Briefly: HPV1a E7 small-molecule binders, primary screen, biochemical, small-molecule microarray, residues 1-88, 635 nm (AID 1129). Particulars: small-molecule microarray binding, fluorescence 635 nm; higher = more signal.
The target of experiment [3] is Focal adhesion kinase 1 (Homo sapiens) (UniProt Q05397). Briefly: PTK2 protein binding on printed compound slides – biochemical, small-molecule microarray, 635/667 nm fluorescence, BSA, DTT, primary screen (AID 1130).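 Also: composite of spot emission at 667 nm and signal to noise over triplicate slides.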 The conditions noted are these: 635 nm fluorescence, higher = more signal.
Focal adhesion kinase 1 (Homo sapiens), sequence (Q05397 whole entry, looked up): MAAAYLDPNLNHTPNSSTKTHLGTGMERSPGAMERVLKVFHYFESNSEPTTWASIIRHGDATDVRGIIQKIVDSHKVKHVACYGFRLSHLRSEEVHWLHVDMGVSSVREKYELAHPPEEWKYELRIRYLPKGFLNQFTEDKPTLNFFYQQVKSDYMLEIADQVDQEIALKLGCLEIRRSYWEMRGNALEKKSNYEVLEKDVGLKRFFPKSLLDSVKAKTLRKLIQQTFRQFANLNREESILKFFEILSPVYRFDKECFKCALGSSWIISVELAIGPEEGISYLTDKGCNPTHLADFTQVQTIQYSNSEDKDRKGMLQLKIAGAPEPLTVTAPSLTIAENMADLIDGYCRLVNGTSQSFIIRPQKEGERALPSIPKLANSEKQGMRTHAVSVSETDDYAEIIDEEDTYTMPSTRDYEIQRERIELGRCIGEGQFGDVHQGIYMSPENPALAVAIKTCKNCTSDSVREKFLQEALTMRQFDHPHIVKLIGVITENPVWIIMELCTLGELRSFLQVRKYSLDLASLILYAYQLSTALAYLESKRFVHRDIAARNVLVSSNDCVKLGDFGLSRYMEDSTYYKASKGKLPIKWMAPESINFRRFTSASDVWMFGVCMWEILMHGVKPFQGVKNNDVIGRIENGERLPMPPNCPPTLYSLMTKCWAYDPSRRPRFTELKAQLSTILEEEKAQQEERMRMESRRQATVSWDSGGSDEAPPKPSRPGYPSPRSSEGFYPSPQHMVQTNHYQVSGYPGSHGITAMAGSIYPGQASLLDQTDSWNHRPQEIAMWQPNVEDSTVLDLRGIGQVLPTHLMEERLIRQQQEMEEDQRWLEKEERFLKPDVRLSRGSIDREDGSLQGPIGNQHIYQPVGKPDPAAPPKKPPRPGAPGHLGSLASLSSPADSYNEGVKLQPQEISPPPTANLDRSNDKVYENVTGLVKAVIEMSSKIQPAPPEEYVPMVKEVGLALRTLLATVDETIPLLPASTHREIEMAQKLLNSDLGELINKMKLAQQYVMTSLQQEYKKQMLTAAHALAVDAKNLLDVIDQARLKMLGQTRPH
In experiment [4] the test system is Fibrinogen (Alexa647-labelled). Briefly: Alexa647-fibrinogen binding to printed small molecules – biochemical, small-molecule microarray, 635/667 nm fluorescence, artefact control for SMM control-protein annotation, profiling panel (AID 1131).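 Also: z-score merges 667 nm fluorescence with per-spot signal-to-noise over triplicate slides.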 Particulars: fibrinogen-A647 binding fluorescence, higher = more signal.
Experiment [5] addresses Follistatin (Homo sapiens) (UniProt P19883). Briefly: FST protein binding to printed compounds – biochemical, small-molecule microarray, 635/667 nm fluorescence, primary screen (AID 1132). The conditions noted are these: 635 nm fluorescence, higher = more signal.
Experiment [6] concerns the target Fibroblast growth factor 2 (Homo sapiens) (UniProt P09038). Briefly: basic fibroblast growth factor binding to printed compounds – biochemical, small-molecule microarray, 635/667 nm fluorescence, primary screen (AID 1133). Particulars: FGF2, fluorescence 635/667, higher = more signal.
The nature of experiment [7]: JC-1 mitochondrial potential readout, lung cancer cells – cell-based, A549, JC-1 fluorescence, basal, 24 h, 100 nL, profiling panel (AID 1138).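 Also: A549 lung adenocarcinoma cells under basal conditions with no added stimulus; test concentration not given here.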 The conditions noted are these: higher = more signal.
The test system of another experiment is Lefty1. Briefly: Lefty1 protein binding to printed compounds – biochemical, small-molecule microarray, 635/667 nm fluorescence, primary screen (AID 1139). The conditions noted are these: fluorescence 635/667, higher = more signal.
Experiment [8] deals with wheat germ agglutinin (Triticum aestivum), Alexa647-labelled. Briefly: Alexa647-WGA lectin binding to printed small molecules – biochemical, small-molecule microarray, 635/667 nm fluorescence, artefact control for SMM control-protein annotation, profiling panel (AID 1140).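 Also: score merges 667 nm feature emission with signal to noise over triplicate slides.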 Particulars: WGA-A647 binding, 635 nm fluorescence, higher = more signal.
Experiment [9] concerns the target Luciferin 4-monooxygenase (Photinus pyralis) (UniProt P08659). Briefly: inhibition of purified Photinus pyralis luciferase – biochemical, luminescence, purified enzyme, 2006 set, primary screen (AID 1141).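 Also: cell-free assay with purified firefly luciferase at 100 ng per well in PBS; test concentration not given here.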 The conditions noted are these: purified firefly luciferase, SteadyGlo luminescence, 30 min; higher = more signal, called active from +8 up or from −8 down.
Experiment [10] concerns Wnt5a (protein binding on small-molecule microarray). Briefly: small molecules binding Wnt5a protein – biophysical, small-molecule microarray, 635/667 nm fluorescence, primary screen (AID 1142).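 Also: fluorescence read at 667 nm with signal to noise per printed feature.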 The conditions noted are these: 635 nm fluorescence, higher = more signal.
Experiment [11] is described as follows: ATP-based viability of Huh7 replicon cells – cell-based, CellTiter-Glo luminescence, basal, 48 h, cytotoxicity control for HCV replication inhibitor project, primary screen (AID 1143).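 Also: Huh7 hepatoma cells carrying a hepatitis C replication reporter with no stimulus; test concentration not given here.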 The conditions noted are these: higher = more signal, called active from +8 up or from −8 down.
A short description of experiment [12]: Pseudomonas biofilm growth suppression – PAO1 strain, BacTiter-Glo luminescence, LB-PBS, primary screen (AID 1144). The conditions noted are these: P. aeruginosa PAO1 biofilm, 12 h, higher = more signal.
The nature of experiment [13]: basal CRE-LacZ reporter activity in PC12 – cell-based, unstimulated, primary screen (AID 1145). Particulars: no forskolin, luminescence, 4.5 h, higher = more signal, called active from +8 up or from −8 down.
Experiment [14] is described as follows: forskolin-driven CRE-LacZ activity in PC12 – cell-based, CRE-LacZ reporter, forskolin-stimulated, primary screen (AID 1146).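 Also: PC12 cells with 6xCRE LacZ reporter stimulated by forskolin 10 µM; beta-galactosidase reporter signal reflecting CREB driven transcription.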 The conditions noted are these: luminescence, 4.5 h, higher = more signal, called active from +8 up or from −8 down.
Experiment [15] has as its target Streptavidin (Streptomyces avidinii) (UniProt P22629). Briefly: compounds binding control protein streptavidin – biophysical, small-molecule microarray, 635/667 nm fluorescence, artefact control for SMM compound annotation, primary screen (AID 1147).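 Also: signal reflects streptavidin binding to arrayed compounds as a control protein.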 Particulars: higher = more signal.
Experiment [16] can be described thus: probe aInhba binding on compound microarray – biochemical, small-molecule microarray, 635/667 nm fluorescence, primary screen (AID 1148).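 Also: score merges 667nm spot fluorescence with signal-to-noise for antibody binding to printed compounds.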 Particulars: higher = more signal.
Experiment [17] has as its target Torsin-1A (Homo sapiens) (UniProt O14656). Briefly: TOR1A wild-type binding on microarray – cell lysate, small-molecule microarray, lysate, 635/667 nm, primary screen (AID 1149). Particulars: COS7 hTOR1A-WT lysate, 635 nm fluorescence, higher = more signal.
Experiment [18] has the same target. Briefly: torsin A mutant lysate binding on microarrays – cell lysate, small-molecule microarray, COS7 lysate, 635/667 nm fluorescence, primary screen (AID 1150).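 Also: score pools 667 nm emission and signal to noise measuring lysate protein binding.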 Particulars: COS7 hTOR1A mutant lysate, 635 nm fluorescence, higher = more signal.
Experiment [19] concerns Sonic hedgehog protein (Shh). Briefly: Sonic hedgehog microarray binding compounds – biochemical, small-molecule microarray, 635/667 nm fluorescence, primary screen (AID 1151).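 Also: Shh protein binding to compounds spotted on small-molecule microarray slides; score combines spot fluorescence intensity with signal-to-noise across triplicate slides.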 Particulars: 635 nm fluorescence, higher = more signal.

The source made the active and inactive calls. Unless noted, no rule for the calls is given here.

Fibroblast growth factor 2 (Homo sapiens), sequence (P09038 whole entry, looked up): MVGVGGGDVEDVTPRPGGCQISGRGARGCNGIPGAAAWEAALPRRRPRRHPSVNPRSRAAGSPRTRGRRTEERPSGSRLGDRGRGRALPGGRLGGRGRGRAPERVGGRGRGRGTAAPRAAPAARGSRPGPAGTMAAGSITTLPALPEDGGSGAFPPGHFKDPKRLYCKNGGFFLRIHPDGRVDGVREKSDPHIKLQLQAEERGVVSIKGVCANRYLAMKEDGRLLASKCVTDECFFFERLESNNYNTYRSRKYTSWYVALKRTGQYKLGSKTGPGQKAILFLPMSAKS
Torsin-1A (Homo sapiens), sequence (O14656 whole entry, looked up): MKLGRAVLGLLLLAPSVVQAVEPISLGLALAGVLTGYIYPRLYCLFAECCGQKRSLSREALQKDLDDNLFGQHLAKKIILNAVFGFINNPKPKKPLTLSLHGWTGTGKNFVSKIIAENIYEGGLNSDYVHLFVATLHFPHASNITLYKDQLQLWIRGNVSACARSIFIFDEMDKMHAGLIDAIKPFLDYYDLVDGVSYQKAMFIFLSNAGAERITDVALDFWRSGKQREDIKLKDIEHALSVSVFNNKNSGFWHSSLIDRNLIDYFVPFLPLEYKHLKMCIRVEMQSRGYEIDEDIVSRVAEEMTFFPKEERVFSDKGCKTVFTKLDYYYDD
Luciferin 4-monooxygenase (Photinus pyralis), sequence (P08659 whole entry, looked up): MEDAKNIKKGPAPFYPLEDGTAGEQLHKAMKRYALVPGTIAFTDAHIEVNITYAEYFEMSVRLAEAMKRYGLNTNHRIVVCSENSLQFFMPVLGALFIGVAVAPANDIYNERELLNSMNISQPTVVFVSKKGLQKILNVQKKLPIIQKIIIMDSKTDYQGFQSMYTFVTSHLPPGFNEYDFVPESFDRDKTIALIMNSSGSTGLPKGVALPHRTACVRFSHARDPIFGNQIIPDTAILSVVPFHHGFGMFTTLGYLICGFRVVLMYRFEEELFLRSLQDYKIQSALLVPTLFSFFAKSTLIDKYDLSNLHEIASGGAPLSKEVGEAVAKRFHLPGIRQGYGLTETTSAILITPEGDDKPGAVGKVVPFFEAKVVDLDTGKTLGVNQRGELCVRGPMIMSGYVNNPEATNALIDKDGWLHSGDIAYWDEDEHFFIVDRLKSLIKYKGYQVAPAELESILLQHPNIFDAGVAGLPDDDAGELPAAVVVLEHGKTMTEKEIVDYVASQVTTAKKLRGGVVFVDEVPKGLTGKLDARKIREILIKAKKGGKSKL
Streptavidin (Streptomyces avidinii), sequence (P22629 whole entry, looked up): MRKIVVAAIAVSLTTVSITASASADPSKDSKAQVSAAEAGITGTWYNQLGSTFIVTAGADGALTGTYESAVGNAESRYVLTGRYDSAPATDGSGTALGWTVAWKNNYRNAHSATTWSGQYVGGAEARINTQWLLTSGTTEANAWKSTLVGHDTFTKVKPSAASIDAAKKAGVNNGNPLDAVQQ
Follistatin (Homo sapiens), sequence (P19883 whole entry, looked up): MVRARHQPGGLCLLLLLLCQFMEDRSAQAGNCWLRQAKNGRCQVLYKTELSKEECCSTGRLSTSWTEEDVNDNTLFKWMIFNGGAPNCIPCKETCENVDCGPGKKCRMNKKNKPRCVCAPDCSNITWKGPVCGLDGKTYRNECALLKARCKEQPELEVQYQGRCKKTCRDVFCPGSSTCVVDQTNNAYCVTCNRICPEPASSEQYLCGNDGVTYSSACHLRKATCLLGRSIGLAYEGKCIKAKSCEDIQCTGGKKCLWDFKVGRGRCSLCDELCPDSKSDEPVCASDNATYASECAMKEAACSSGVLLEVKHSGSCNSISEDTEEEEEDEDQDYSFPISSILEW

Consider `CCOC(=O)c1ccc(NC(=O)O[C@H]2[C@H](OC(=O)Nc3ccc4c(c3)OCO4)[C@@H](OC(=O)Nc3ccc4c(c3)OCO4)[C@@H](OC)O[C@@H]2CO)cc1`, for which the composite z-score in [1] worked out at 2.28; in experiment [2], 1.22; in experiment [3], 0.891; in experiment [4], 0.992; in [5], 1.26; in experiment [6], 1.12. Besides, the composite z-score stood at 0.793 in the experiment with Lefty1; 1.16 in [8]; 0.332 in experiment [10]; 0.398 in [15]; 0.38 in experiment [16]; 0.164 with Torsin-1A (Homo sapiens) [17]. For the same compound, the composite z-score was 0.676 with Torsin-1A (Homo sapiens) [18] and 1.73 in experiment [19]. Further, the z-score in experiment [7] is -1.05; in experiment [9] it was -7.83 (inactive); in experiment [11], -1.23 (inactive); in experiment [12], 0.164 (inactive); in [13], 0.148 (inactive); in experiment [14], -0.557 (inactive).
For the compound `O=C1NC(=O)C2C1C=CC(C(O)c1cccc3ccccc13)N2Nc1ccc(Cl)cc1Cl` (stereo not given), the composite z-score was 1.92 in experiment [1]; 1.16 in experiment [2]; 0.442 in experiment [3]; 0.838 in [4]; 0.425 in [5]; -0.517 in experiment [6]. Besides, the composite z-score is -0.734 in the experiment on Lefty1; 0.758 in experiment [8]; 0.288 in [10]; 0.984 in experiment [15]; 0.153 in [16]; -0.616 with Torsin-1A (Homo sapiens) [17]. Moreover, the composite z-score in the experiment with Torsin-1A (Homo sapiens) [18] was 1.01; in experiment [19], -0.325. Further, the z-score in experiment [7] was -1.28; in [9], 0.0698 (inactive); in experiment [11] it was -1.96 (inactive); in experiment [12], -0.329 (inactive); in experiment [13], -0.14 (inactive); in [14], -0.572 (inactive).
For `CC=CC(O)C1C=CC2C(=O)N(c3ccccc3)C(=O)C2N1Nc1ccccc1F` (stereo not given), the composite z-score is 0.817 in [1]; 0.217 in experiment [2]; 0.451 in [3]; -1.06 in experiment [4]; 0.0954 in experiment [5]; -0.189 in [6]. The composite z-score in the experiment with Lefty1 was -0.844; in experiment [8], 0.0224; in experiment [10], 0.713; in [15], -0.0607; in [16], 0.572; with Torsin-1A (Homo sapiens) [17] it was 0.804. Moreover, the figures for the composite z-score (with Torsin-1A (Homo sapiens) [18]; in experiment [19]) were 0.42 and -0.371, respectively. Also, the z-score in experiment [7] is -1.05; in [9], 0.597 (inactive); in experiment [11] it was -0.118 (inactive); in experiment [12], 0.103 (inactive); in experiment [13] it was 0.481 (inactive); in experiment [14] it was 1.23 (inactive).
For the compound `CC(=O)NCCCC[C@@H]1NC(=O)[C@H]2C[C@@H](C(=O)NCCCC[N+](C)(C)C)[C@@H](c3cccc(OCCO)c3)N2C1=O`, the composite z-score was 1.57 in [1]; -0.416 in experiment [2]; 0.191 in experiment [3]; 0.231 in experiment [4]; 1.47 in experiment [5]; 1.85 in experiment [6]. Besides, the composite z-score was 1.71 with Lefty1; 0.552 in experiment [8]; 0.975 in experiment [10]; -0.296 in experiment [15]; 0.0031 in experiment [16]; 1.07 with Torsin-1A (Homo sapiens) [17]. Moreover, the figures for the composite z-score (in the experiment with Torsin-1A (Homo sapiens) [18]; in experiment [19]) were 2.34 and 2.18, respectively. The z-score in [7] is 0.584; in experiment [9] it was -1.42 (inactive); in [11] it was -1.62 (inactive); in [12] it was 0.481 (inactive); in experiment [13], -0.667 (inactive); in experiment [14] it was 0.451 (inactive).
As for `C[C@@H]1NC(=O)[C@@]23C(=O)N[C@@H](Cc4ccccc4)C2[C@H](C)[C@@]2(C)O[C@H]2C3/C=C/C/C=C\CNC(=O)[C@@H]2CCCN2C1=O` (stereo not given in full), the composite z-score in experiment [1] is 0.104; in experiment [2], -0.715; in experiment [3], -0.178; in [4], -1.12; in [5], 0.148; in experiment [6] it was -0.197. For the same compound, the composite z-score in the experiment on Lefty1 was 0.0216; in experiment [8], -0.628; in experiment [10], -0.0872; in experiment [15], -0.591; in experiment [16], -0.159; with Torsin-1A (Homo sapiens) [17], 0.271. In addition, the composite z-score with Torsin-1A (Homo sapiens) [18] is -0.127; in experiment [19], 0.44. For the same compound, the z-score in experiment [7] is 0.0238; in experiment [9], 0.0545 (inactive); in [11], -0.0642 (inactive); in experiment [12], -0.426 (inactive); in [13], -0.687 (inactive); in experiment [14], -0.226 (inactive).

These data come from PubChem BioAssay.
